Laboratory results published in article PMC11574364.

Columns and labels:
Assay in all cases: protein domain microarray probed with biotinylated miRNA; Domain array: 20 mM Tris-HCl pH 7.4, 200 mM KCl, 0.2 mM EDTA, 0.05% NP40, 2 ug/ul heparin, overnight 4 C. ORF array: PBS pH 7.0 with RNase inhibitor, 100 ng RNA; high values mean tight binding
Settings in all cases: ssRNA
PSF = biological target: T1, PSF (Homo sapiens, UniProt P23246)
T1 sequence: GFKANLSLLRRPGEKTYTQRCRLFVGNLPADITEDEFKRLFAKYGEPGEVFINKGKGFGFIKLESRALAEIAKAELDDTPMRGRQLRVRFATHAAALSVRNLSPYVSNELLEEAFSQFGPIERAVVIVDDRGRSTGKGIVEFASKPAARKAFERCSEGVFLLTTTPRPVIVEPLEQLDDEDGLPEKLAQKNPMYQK

RKHD1 = biological target: T2, RKHD1 (Homo sapiens, UniProt Q86XN8)
T2 sequence: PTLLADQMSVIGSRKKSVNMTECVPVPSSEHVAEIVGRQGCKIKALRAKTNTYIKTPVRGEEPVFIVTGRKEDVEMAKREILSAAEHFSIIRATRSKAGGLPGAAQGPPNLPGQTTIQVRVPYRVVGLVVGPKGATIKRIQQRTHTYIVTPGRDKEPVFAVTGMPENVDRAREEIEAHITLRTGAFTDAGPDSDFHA

ANKRD17 = biological target: T3, ANKRD17 (Homo sapiens, UniProt O75179)
T3 sequence: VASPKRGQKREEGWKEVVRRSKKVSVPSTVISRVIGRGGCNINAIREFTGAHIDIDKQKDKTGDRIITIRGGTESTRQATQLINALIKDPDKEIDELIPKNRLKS

RBMS3 = biological target: T4, RBMS3 (Homo sapiens, UniProt Q6XE24)
T4 sequence: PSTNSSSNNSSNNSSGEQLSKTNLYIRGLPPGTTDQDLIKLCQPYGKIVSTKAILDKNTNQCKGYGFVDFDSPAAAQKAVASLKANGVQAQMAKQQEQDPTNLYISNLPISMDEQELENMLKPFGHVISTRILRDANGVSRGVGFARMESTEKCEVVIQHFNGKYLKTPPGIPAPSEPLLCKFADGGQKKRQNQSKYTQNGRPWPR

YTHDC2 = biological target: T5, YTHDC2 (Homo sapiens, UniProt Q9H6S0)
T5 sequence: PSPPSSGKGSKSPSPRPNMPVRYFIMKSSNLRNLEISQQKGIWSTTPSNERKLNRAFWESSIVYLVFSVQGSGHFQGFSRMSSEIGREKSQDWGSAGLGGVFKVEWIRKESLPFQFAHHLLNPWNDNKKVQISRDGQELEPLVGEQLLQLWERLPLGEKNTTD

VIGILIN(11-14) = VIGILIN(11-14) (Homo sapiens, UniProt Q00341)
RBM20 = biological target: T6, RBM20 (Homo sapiens, UniProt Q5T481)
T6 sequence: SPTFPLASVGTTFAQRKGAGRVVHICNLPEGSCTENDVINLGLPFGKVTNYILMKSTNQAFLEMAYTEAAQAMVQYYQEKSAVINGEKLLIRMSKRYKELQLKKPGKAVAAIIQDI

SAFB1 = SAFB1 (Homo sapiens, UniProt Q15424)
RNPC3(1) = biological target: T7, RNPC3(1) (Homo sapiens, UniProt Q96LT9)
T7 sequence: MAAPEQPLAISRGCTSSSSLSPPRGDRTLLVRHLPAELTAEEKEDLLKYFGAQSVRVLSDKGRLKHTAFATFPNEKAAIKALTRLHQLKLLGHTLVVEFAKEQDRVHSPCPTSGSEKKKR

ADAR(1) = biological target: T8, ADAR(1) (Homo sapiens, UniProt P55265)
T8 sequence: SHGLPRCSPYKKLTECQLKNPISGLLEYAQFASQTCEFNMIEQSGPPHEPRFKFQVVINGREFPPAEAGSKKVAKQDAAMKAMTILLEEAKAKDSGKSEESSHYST

VIGILIN(11-14), sequence (Q00341 861-1229): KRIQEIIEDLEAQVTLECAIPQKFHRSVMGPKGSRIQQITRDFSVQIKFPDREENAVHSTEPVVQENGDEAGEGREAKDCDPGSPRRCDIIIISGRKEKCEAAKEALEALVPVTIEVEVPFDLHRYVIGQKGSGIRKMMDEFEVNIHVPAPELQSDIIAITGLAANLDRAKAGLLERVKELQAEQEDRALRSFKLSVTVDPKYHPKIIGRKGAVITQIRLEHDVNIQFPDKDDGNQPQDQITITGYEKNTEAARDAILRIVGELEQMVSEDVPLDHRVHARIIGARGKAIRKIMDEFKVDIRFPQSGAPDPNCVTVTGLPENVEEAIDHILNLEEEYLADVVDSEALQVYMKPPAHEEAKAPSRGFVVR
SAFB1, sequence (Q15424 380-500): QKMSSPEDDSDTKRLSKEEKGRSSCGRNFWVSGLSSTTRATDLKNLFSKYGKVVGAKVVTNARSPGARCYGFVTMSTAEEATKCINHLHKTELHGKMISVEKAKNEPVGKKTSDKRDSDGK

Sequence	binding signal (PSF)	binding signal (RKHD1)	binding signal (ANKRD17)	binding signal (RBMS3)	binding signal (YTHDC2)	binding signal (VIGILIN(11-14))	binding signal (RBM20)	binding signal (SAFB1)	binding signal (RNPC3(1))	binding signal (ADAR(1))
CAGUGCAAUGAUGAAAGGGCAU	80.6 ± 13.1 fluorescence intensity	1330 ± 109 fluorescence intensity	37 ± 2.43 fluorescence intensity	211.2 ± 1.16 fluorescence intensity	65.2 ± 5.22 fluorescence intensity	287 ± 28.5 fluorescence intensity	34.77 ± 0.255 fluorescence intensity	228 ± 31.6 fluorescence intensity	61.8 ± 4.94 fluorescence intensity	
AGAGGUAGUAGGUUGCAUAGUU	905 ± 13.5 fluorescence intensity	2940 ± 199 fluorescence intensity	36.4 ± 1.75 fluorescence intensity	410 ± 20.1 fluorescence intensity	114 ± 5.32 fluorescence intensity	285 ± 6.8 fluorescence intensity	39.7 ± 5.85 fluorescence intensity	280 ± 28.4 fluorescence intensity	201 ± 18.2 fluorescence intensity	20.7 ± 1.3 fluorescence intensity
UGAGGUAGUAGGUUGUGUGGUU	1020 ± 15.7 fluorescence intensity	1570 ± 135 fluorescence intensity	94.6 ± 8.68 fluorescence intensity	564 ± 40.7 fluorescence intensity	156 ± 16.8 fluorescence intensity	968 ± 111 fluorescence intensity	66.7 ± 5.15 fluorescence intensity	633 ± 29.4 fluorescence intensity	391 ± 55.5 fluorescence intensity	30.1 ± 1.12 fluorescence intensity
UAGCUUAUCAGACUGAUGUUGA		977 ± 62.8 fluorescence intensity		45.1 ± 0.672 fluorescence intensity				37.5 ± 1.2 fluorescence intensity		
UGAGGUAGUAGGUUGUAUGGUU	837 ± 12.7 fluorescence intensity	1910 ± 204 fluorescence intensity	51.9 ± 4.92 fluorescence intensity	363 ± 14.3 fluorescence intensity	143 ± 6.97 fluorescence intensity	911 ± 66.7 fluorescence intensity	53.6 ± 5.51 fluorescence intensity	299 ± 26.8 fluorescence intensity	192 ± 55.7 fluorescence intensity	27.9 ± 1.27 fluorescence intensity
UGAGGUAGUAGGUUGUAUAGUU	265 ± 6.17 fluorescence intensity	1260 ± 32.7 fluorescence intensity	26 ± 1.62 fluorescence intensity	86.8 ± 4.41 fluorescence intensity	27.7 ± 2.35 fluorescence intensity	145 ± 5.55 fluorescence intensity		94.4 ± 9.54 fluorescence intensity	38.5 ± 11.8 fluorescence intensity	
